Rows were chosen to be rich in hits. Some 5.4% of all compounds tested hit in one or more screens of this group.
ALR H2O2 inh: inhibitors of human ALR sulfhydryl oxidase, primary screen, biochemical, H2O2 detection, HRP-luminol luminescence, single point. purified ALR, DTT oxidation. inhibition, % (test concentration not listed). 290,000 tested, 3.8% active. AID 485317, 2010;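 active = mean replicate inhibition above about 79%, with every replicate also reaching it, limit read from the data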
CSC inhib: cancer stem cell viability inhibitors, primary screen, luminescence. cancer stem cell-like cells viability. inhibition, % at 7.5 µM. AID 2717, 2010. 300,000 tested, 1.1% active; in the data active = inhibition above about 75%; tested in HMLE shEcad cells
Calb FLC: C. albicans growth inhibition with fluconazole, primary screen, CaCi-2 strain, Alamar Blue fluorescence; 300,000 tested, 0.57% active; growth inhibition, % (test concentration not listed); C. albicans CaCi-2 (fluconazole-resistant clinical isolate) + fluconazole, 48 h; AID 1979, 2009;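 active = growth inhibition above about 58% in most replicates, limit read from the data, passing the limit was not always enough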;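 note: all wells also contain fluconazole at 8 µg/ml as a sub-toxic cotreatment; 0% = median of DMSO wells and 100% = median of geldanamycin control wells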
PP1 counter: PP1-alpha phosphatase inhibitors, primary screen, counter-screen for PP5 inhibitor project, biochemical, fluorescence, OMFP substrate, single point | Serine/threonine-protein phosphatase PP1-alpha catalytic subunit (Homo sapiens), P62136 | purified PP1alpha | inhibition, % at 6.7 µM | 320,000 tested, 0.9% active | AID 2235, 2010;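 active = inhibition above the mean inhibition of all tested compounds plus 3 SD, computed separately for each screening campaign, cut at about 15% in these data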
PP5 inh: PP5 phosphatase inhibitors, primary screen, biochemical, fluorescence; Serine/threonine-protein phosphatase 5 (Homo sapiens), P53041; inhibition, % at 6.7 µM; 320,000 tested, 0.18% active; purified PP5c, OMFP substrate fluorescence;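 active = inhibition above the campaign's mean inhibition across all tested compounds plus 3 SD, cut at about 9.5% in these data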;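 note: 0% = DMSO only and 100% = 100 µM cantharidin control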
Target sequence (P53041 whole entry, looked up): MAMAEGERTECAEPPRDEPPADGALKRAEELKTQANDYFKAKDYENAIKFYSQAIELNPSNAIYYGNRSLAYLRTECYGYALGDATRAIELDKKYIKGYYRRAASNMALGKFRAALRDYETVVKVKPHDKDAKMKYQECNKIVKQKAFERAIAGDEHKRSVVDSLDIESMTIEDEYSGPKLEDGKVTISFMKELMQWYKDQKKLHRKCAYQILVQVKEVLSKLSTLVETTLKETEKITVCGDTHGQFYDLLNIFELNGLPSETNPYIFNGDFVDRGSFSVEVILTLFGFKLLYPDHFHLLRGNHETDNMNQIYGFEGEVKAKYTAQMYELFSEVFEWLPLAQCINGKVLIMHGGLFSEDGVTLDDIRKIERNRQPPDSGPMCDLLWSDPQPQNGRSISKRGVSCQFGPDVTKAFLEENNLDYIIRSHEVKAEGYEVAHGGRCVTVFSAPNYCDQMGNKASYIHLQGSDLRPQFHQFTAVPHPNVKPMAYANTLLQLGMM
PP1 inh confirm: PP1 phosphatase inhibitors, confirmation, biochemical, fluorescence, OMFP substrate, triplicate; shares compounds with PP1 counter; purified PP1alpha; inhibition, % at 6.7 µM; 1,900 tested, 52% active; AID 2358, 2010;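 active = mean PP1 inhibition above a set limit taken from the earlier primary screen, cut at about 15% in these data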
PP5 inh counter: PP5 phosphatase inhibition by PP1 hits, confirmation, counter-screen for PP1 inhibitor project, biochemical, fluorescence, triplicate; shares compounds with PP1 counter; purified PP5c, OMFP fluorescence; inhibition, % at 6.7 µM; 1,900 tested, 4% active;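 active = mean PP5 inhibition over triplicate wells above about 9.5% taken from the earlier PP1 screen, limit read from the data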
Starred values were filed as active, the others as inactive; ? = inconclusive; nt = no result shown; ! = a repeat was not active.

SMILES	ALR H2O2 inh	CSC inhib	Calb FLC	PP1 counter	PP5 inh	PP1 inh confirm	PP5 inh counter
COc1ccc(CC(=O)Nc2ccc3c(C)cc(=O)oc3c2)cc1OC	-3	2	3	-2	0	nt	nt
Cc1cc(C)c2nc(N3C(=O)C(O)=C(C(=O)c4ccco4)C3c3cccc(O)c3)sc2c1 (stereo not drawn)	99*	55	nt	34*	3	26*	2
CC(C)(C)N1CSC(=S)N(Cc2ccccc2)C1	-2	11	-15	1	0	nt	nt
CCC1=NN(C(=O)c2ccc(C)cc2)C(O)(c2ccc(Br)cc2)C1 (stereo not drawn)	0	nt	-18	-2	2	nt	nt
O=C(NNC(=O)c1cc2cc3ccccc3nc2s1)c1ccc(F)cc1	-5	-10	43	24*	4	7	-6
COc1ccc(C)cc1NC(=O)CN1CCN(S(=O)(=O)c2ccc(Cl)cc2)CC1	17	-10	2	1	3	nt	nt
O=C(CCN1C(=O)/C(=C\c2ccccc2F)SC1=S)Nc1ccc(C(=O)O)c(O)c1	28	-5	1	20*	4	20*	2
Cc1cc2c(cc1C)N(Cc1ccc(Cl)cc1)C1=NCCCN12	0	6	-8	-1	2	nt	nt
COc1cc(/C=N/Nc2nc(Nc3ccccc3)nc(-n3nc(C)cc3C)n2)cc(OC)c1OC	1	102*	8	24*	6	34*	3
CCOCCCNC(=O)C1CCN(C(=O)Nc2ccc(Cl)cc2)CC1	-11	-7	-7	-4	3	nt	nt
CCOc1ccc2[nH]c3c(NCCc4ccc(OC)c(OC)c4)ncnc3c2c1	4	6	9	0	0	nt	nt
CCOc1ccc(N=Nc2c(=O)[nH]n3c(=O)cc(C)[nH]c23)cc1	58	-6	-13	19*	9	6	-7
COc1ccccc1NC(c1cccnc1)c1ccc2cccnc2c1O (stereo not drawn)	-8	40	82*	18*	3	19*	-3
COc1cnc(-c2ccccn2)nc1Sc1ccc(Cl)cc1	18	-2	-3	35*	2	46*	1
O=C(c1ccc(F)cc1)[C@@H]1[C@@H](C(=O)c2ccccc2)[C@@]2(C(=O)Nc3ccccc32)[C@H]2c3ccccc3C=CN12	nt	11	19	5	0	nt	nt
N#Cc1ccc(NC(=O)COC(=O)c2ccc(F)c(S(=O)(=O)N3CCOCC3)c2)cc1	nt	nt	nt	-4	2	nt	nt
CC(/C=C/c1ccc2c(c1)OCO2)=N/NC(=O)COc1ccc(C)cc1	nt	2	-2	-2	0	nt	nt
CCN(CC)CCOc1ccc(/C(=C(/Cl)c2ccccc2)c2ccccc2)cc1	-19	101*	nt	19*!	4	-9	1
C#CCOCCOCCOCCNc1nc(N2CCN(C(=O)CCCCCCCCCCNC(=O)[C@H]([C@@H](C)CC)n3cc(CCCCN=C(N)N)nn3)CC2)nc(N2CCN(C(=O)CCCCCCCCCCNC(=O)[C@@H]([C@H](C)O)n3cc(C)nn3)CC2)n1	-2	8	nt	56*	2	47*	1
O=c1cc(-c2ccccc2)cc(-c2ccccc2)n1O	98*	-3	1	20*	0	13	-3
C#Cc1ccc([C@H]2C=C(C(=O)N3CCN(Cc4ccccc4)CC3)O[C@@H](OCc3ccc(CO)cc3)C2)cc1	-3	7	0	19*	2	20*	3
CCNC(=S)N1CCc2cc(OC)c(OC)cc2C1COc1ccc(OC)cc1 (stereo not drawn)	1	-5	17	3	0	nt	nt
Cc1ccc2c(CC(=O)OCC(=O)N(CC(C)C)c3c(N)n(Cc4ccccc4)c(=O)[nH]c3=O)coc2c1	-6	-14	6	-2	1	nt	nt
O=C(O)c1cc(-c2ccc(N3CCOCC3)cc2)nn1-c1ccccc1Cl	59	-5	-7	34*	-2	38*	0
O=C(c1ccco1)N1CCCN(C(=O)c2ccco2)CC1	-3	nt	-1	-3	-1	nt	nt
SMILES	ALR H2O2 inh	CSC inhib	Calb FLC	PP1 counter	PP5 inh	PP1 inh confirm	PP5 inh counter
COc1ccc(/C=N/n2cnn(Cc3ccccc3Cl)c2=S)cc1OC	3	4	-6	-2	2	nt	nt
COc1ccc(COC(=O)CN2C(=O)NC3(CCCC3)C2=O)cc1F	-28	-14	0	34*	0	-3	-3
O=C(Nc1ccccc1)Nc1ccccc1NS(=O)(=O)c1cccs1	-3	3	-6	-1	-1	nt	nt
N#Cc1c(-c2ccccc2)nc(-c2ccncc2)[nH]c1=O	63	-13	-6	1	1	nt	nt
Cc1ccc(Nc2nc(NCc3ccco3)c3ccccc3n2)cc1	26	56	92*	20*	4	15	-2
Cc1ccc(Nc2c(-c3ccccn3)nc3cccc(C)n23)cc1	99*	?	?	40*	4	50*	4
COc1ccc(N2CCN(c3ccc(NC(=O)/C=C\C(=O)O)cc3)CC2)cc1	83*	-2	-8	20*	1	-4	-5
CCOC(=O)Cc1cc(=O)n2[nH]c(-c3ccccc3)c(-c3ccccc3)c2n1	26	17	21	39*	4	40*	-1
CC(=O)c1cc(-c2ccccc2)n(CC(=O)NC(C)(C)C)c1C	-6	-3	-4	2	3	nt	nt
COc1cc(NC(=O)c2cc(OC)c(OC)c(OC)c2)ccc1NC(=O)c1cccs1	2	-2	-3	-3	0	nt	nt
Cc1nnc(NC(=O)c2ccc3ccccc3c2)o1	-8	8	nt	19*	-2	8	-2
Cc1cc(C)c2nc(N3CCC(C(=O)N4CCN(C(=O)c5ccco5)CC4)CC3)sc2c1	3	nt	-6	1	3	nt	nt
O=C(Nc1ccc2[nH]c(=S)sc2c1)Nc1ccccc1F	nt	52	2	-1	3	nt	nt
O=C(Cn1ncc(Cl)c(Cl)c1=O)c1ccc(Cl)cc1	1	49	-3	0	0	nt	nt
O=C1CC(=C(c2ccccc2)c2ccccc2)C(=O)N1CCCCN1CCN(c2cccc(Cl)c2)CC1	3	113*	?	25*	5	4	-2
CC(C)(C)C(=O)N1CCN(c2ccc([N+](=O)[O-])c(-n3nc(-c4ccccc4)c4ccccc4c3=O)c2)CC1	nt	7	-46	22*	3	11	5
COc1ccccc1Oc1coc2cc(OC(=O)N3CCOCC3)ccc2c1=O	44	5	23	4	3	nt	nt
CC(=O)C1=C(C)NC(SCSc2ccccc2)=C(C#N)C1c1cccnc1 (stereo not drawn)	-3	23	-6	4	1	nt	nt
COc1ccc(NC(=O)CN(C)S(=O)(=O)c2ccc3c(c2)NC(=O)CS3)cc1	-8	-19	29	-2	1	nt	nt
